# LT uptake inh – blocks cellular internalization of anthrax lethal toxin. 0.67% of 70,000 active. AID 912. Cells, anthrax lethal toxin internalization, FRET ratio (460/530). Potency, µM (doses to about 40 µM), for inactives: at the highest dose activity change, negative = inhibition, actives largely listed as inhibitors; further: on the % scale 0 is the no-effect control and ±100 the full control effect; nearly all actives have a fitted effect of over 50% in size
# AmpC inh det – inhibitors of E. coli AmpC beta-lactamase with detergent | P00811 | purified AmpC, nitrocefin hydrolysis with detergent | Potency, µM (top dose mostly 28.7 µM), without a hit: at the top dose activity change, negative = inhibition | 0.09% of 71,000 active | AID 584; active means well fitted curve in the direction sought with a large enough effect; inconclusive means small, poorly fitted or top-dose-only effect; further: on the % scale 0 is the no-effect control and ±100 the full control effect
# Target sequence (P00811 whole entry, looked up): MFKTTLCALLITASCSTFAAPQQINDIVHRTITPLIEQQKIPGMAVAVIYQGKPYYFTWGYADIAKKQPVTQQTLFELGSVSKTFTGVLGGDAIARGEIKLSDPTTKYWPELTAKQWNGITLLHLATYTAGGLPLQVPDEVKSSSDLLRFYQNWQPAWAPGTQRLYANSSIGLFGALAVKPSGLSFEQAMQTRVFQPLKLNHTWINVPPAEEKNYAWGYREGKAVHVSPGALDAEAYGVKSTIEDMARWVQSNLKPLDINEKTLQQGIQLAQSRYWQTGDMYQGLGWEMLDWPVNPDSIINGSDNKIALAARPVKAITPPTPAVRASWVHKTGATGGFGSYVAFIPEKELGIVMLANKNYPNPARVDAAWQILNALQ
#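 E. coli AmpC (5.3 nM) in 20 mM phosphate pH 7.0 with 0.01% Triton X-100, preincubated 15 min RT with compound; nitrocefin (2 uL of 800 uM stock) hydrolysis followed by 480 nm absorbance every 20 s over 4 min.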
# Prx2 Sm inh – inhibitors of Schistosoma mansoni peroxiredoxin 2. S. mansoni Prx2 activity coupled to TGR/GSH (TGR is thioredoxin glutathione reductase), NADPH fluorescence loss, qHTS. Potency, µM. 0.07% of 65,000 active
#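 qHTS, coupled TGR/Prx2 format; 15 min compound preincubation at RT; reaction started with H2O2 (2.5 mM aliquot); kinetic NADPH fluorescence decrease, ex 365/em 450 nm.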
# AmpC nodet inh – blocks E. coli AmpC beta-lactamase in absence of detergent; 1.8% of 71,000 active; P00811; Potency, µM (highest dose often 28.7 µM), for the others: at the highest dose activity change, negative = inhibition; AmpC nitrocefin hydrolysis, absorbance 480 nm, no detergent; further: % of control where 0% means no effect
#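 AmpC in 20 mM phosphate buffer pH 7.0 was preincubated 15 min at room temperature with compounds. Nitrocefin (800 uM stock) was then added and hydrolysis followed at 480 nm every 20 s for 4 min.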
# Numbers without * were called inactive; u = inconclusive; x = not tested or not shown; [ ] = remark or other dose. In the library only some 2.4% were active in any assay of this set; here they are far more common. Unless noted, the call rests on the fitted dose curve. Potency means the concentration at half of the fitted maximal effect.
SMILES,LT uptake inh,AmpC inh det,Prx2 Sm inh,AmpC nodet inh
Nc1nc(C(=O)O)c(N=Nc2ccccc2)c(=O)[nH]1,-6.3%[8 µM],-2.3%[5.75 µM],>57,-15.8%[5.75 µM]
COc1ccc(CNc2nc(-c3cccc(C#N)c3)nc3ccccc23)c(OC)c1,-14.2%,10.2%,>57,22.7%
CC1=CC(C)(C)N(C(=O)CN2C(=O)c3ccccc3C2=O)c2ccccc21,6.31µM*,-3.9%,x,47.4%
O=C(Nc1nc(-c2ccccn2)cs1)c1ccc(Cl)s1,6.31µM*,5.9%,>57,-1.1%
O=C(CSc1nnc(Cc2ccccc2)o1)N1CCCc2ccccc21,3.9%,12.1%,>57,28.0%
N#CC1=C(N)NC(SCC(=O)Nc2ccccc2)=C(C#N)C12CCCC2,10µM*,6.4%,>57,-20.5%
Nc1ncnc2nn([C@H]3O[C@@H](CO)[C@@H](O)[C@H]3O)nc12,-9.4%[8 µM],-4.7%[5.75 µM],>57,2.4%[5.75 µM]
O=C1C2=C(Nc3ccccc3SC2c2ccco2)c2ccccc21 (configuration not stated),u,6.7%,x,0.398µM*
CCCCn1c2c(c3ccccc31)CCc1nonc1-2,u,25.8%,>57,3.98µM*[single pt active]
CN1CCN(c2ncc3nc(-c4cccc(C#N)c4)c(=O)n(C[C@H]4CCCO4)c3n2)CC1,0.6%,0.2%,>57,78.9%
Cc1ccc(Cn2ccc(NC(=O)c3cc(-c4ccccc4)on3)n2)cc1,-13.1%,-0.5%,>57,u
CCCCC#Cc1nc(NC)c2ncn([C@@H]3O[C@@H](CO)[C@H](O)[C@H]3O)c2n1,-3.1%,-2.1%,>57,33.0%
COC(=O)c1ccc(OCC(O)CN2CCC(C)CC2)cc1 (configuration not stated),0.1%,8.6%,>57,-3.7%
Cc1noc(C)c1S(=O)(=O)N1CCCC(C(=O)Nc2ccc(Cl)cn2)C1 (configuration not stated),-2.3%,-4.4%,>57,10.9%
Cc1cc(C(=O)N[C@H](c2ccccc2)[C@@]2(C)C[C@@H]2[C@@H](C)C(=O)Nc2ccc3ccccc3c2)n(C)n1,10µM*,-3.3%,>57,69.0%
C[C@@H]1[C@H]2CC[C@@H]3[C@@H]4CC=C5C[C@@H](N(C)C)CC[C@]5(C)[C@@H]4CC[C@@]32CN1C,3.98µM*,-1.3%[12.8 µM],>57,12.7%[12.8 µM]
Cc1ccc(C)o1,u,9.9%,x,-5.7%
Cc1onc(-c2c(F)cccc2Cl)c1C(=O)N[C@H]1C(=O)N2[C@H]1SC(C)(C)[C@H]2C(=O)O,3.6%[3.58 µM],0.002µM*,>25.6,0.00158µM*
O=C(Cn1ncc2c(=O)oc3ccccc3c21)N(Cc1ccco1)C1CCCCC1,-15.0%,9.7%,>57,3.16µM*[single pt active]
O=C(c1ccncc1)N1CCC2(CC1)CN(Cc1cc(C(F)(F)F)cc(C(F)(F)F)c1)C2,12.6µM*,22.9%,>57,-5.5%
Nc1nnc(COc2ccc(Br)cc2Br)s1,1.8%,-8.0%,>57,-23.1%
COC(=O)C(C)Sc1nnc(Cc2cc(=O)[nH]c(=O)[nH]2)n1-c1cc(C)ccc1C (configuration not stated),-5.3%,14.2%,>57,2µM*
Oc1c(CN2CCc3ccccc3C2)cc(Cl)c2cccnc12,u,15.4%,>57,2.51µM*[single pt active]
CCCCCCCCCCCCC/C=C\[C@@H](O)[C@H](CO)NC(C)=O,15.8µM*,-8.8%,>57,81.2%
COc1cc2c(cc1OC)-c1nnnn1C(C)(C)C2,-12.8%,-3.7%,x,10.6%
SMILES,LT uptake inh,AmpC inh det,Prx2 Sm inh,AmpC nodet inh
O=C(CSc1nc2c(cnn2-c2ccccc2)c(=O)[nH]1)c1ccc(Cl)cc1,2.1%,-1.0%,>57,7.94µM*
COC(=O)[C@H]1[C@@H]2C[C@H]3c4[nH]c5ccccc5c4CCN3C[C@@H]2CC[C@@H]1O,-7.4%,0.8%,>57,10.4%
CCOC(=O)N1CCC(Nc2c(-c3ccc(C)c(C)c3)c(=O)c2=O)CC1,10.4%,-0.6%,>57,14.4%
COC(=O)C(C(C)=O)C(=O)C(Cc1ccccc1)NC(=O)OCc1ccccc1 (configuration not stated),-11.5%[8 µM],x,x,x
O=c1[nH]c(=O)n([C@H]2C[C@H](O)[C@H](CO)O2)cc1/C=C\Br,3.5%,1.0%,>57,11.0%
CCCN1C(=O)c2cc(C(=O)NCc3ccc(OC)cc3)ccc2C1O (configuration not stated),0.1%,11.7%,>57,3.16µM*[single pt active]
CN1CCN(C(=O)c2cc3c(s2)-c2ccccc2S(=O)(=O)C3)CC1,-3.3%,11.4%,>57,3.98µM*[single pt active]
c1ccc(Nc2nc(-c3ccoc3)nc3ccccc23)cc1,u,10.6%,>57,-6.3%
O=C(CN1CCN(c2ccc(F)cc2)CC1)Nc1nnc(-c2ccccc2)s1,1.2%,0.4%,>57,15.8µM*[single pt active]
CN1CCN(C2=C(Cl)C(=O)N(c3cccc(Cl)c3)C2=O)CC1,0.3%,6.2%,x,-12.8%
O=C(O)[C@@H]1[C@@H](C(=O)Nc2ncccn2)[C@@H]2C=C[C@@H]1O2,-3.7%[8 µM],-4.6%[5.75 µM],>57,7.7%[5.75 µM]

# Screening results: PubChem BioAssay, National Center for Advancing Translational Sciences (NCATS)
